Legend:
Assay in all cases: DAPPL (digital affinity profiling via proximity ligation, sequencing); 10 mM Tris-HCl pH 7.5, 50 mM NaCl, 1 mM DTT, 4% glycerol, room temperature, 30 min; GST-TFs on glutathione beads, 16-mer random dsDNA library, 0.1% formaldehyde crosslink after washing; high values mean tight binding
Settings in all cases: protein: recombinant; tags: N-terminal GST; dsDNA, one strand shown
FLI1 = target: T1, FLI1 (Homo sapiens, UniProt Q01543 1-452)
T1 sequence: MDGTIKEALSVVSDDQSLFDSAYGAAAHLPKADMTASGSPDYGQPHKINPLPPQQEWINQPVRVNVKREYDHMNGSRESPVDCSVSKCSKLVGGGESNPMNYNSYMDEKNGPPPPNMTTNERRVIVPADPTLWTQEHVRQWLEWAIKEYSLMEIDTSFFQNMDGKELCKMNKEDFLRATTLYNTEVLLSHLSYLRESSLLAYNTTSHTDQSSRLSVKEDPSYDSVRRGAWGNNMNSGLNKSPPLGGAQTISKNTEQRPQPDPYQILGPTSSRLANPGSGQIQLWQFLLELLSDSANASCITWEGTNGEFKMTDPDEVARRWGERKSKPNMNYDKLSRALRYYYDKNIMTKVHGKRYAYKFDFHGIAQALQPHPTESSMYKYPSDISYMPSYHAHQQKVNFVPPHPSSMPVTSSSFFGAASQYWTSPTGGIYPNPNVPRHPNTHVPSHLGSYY
In short: (§1)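 Each value of binding signal is a hexamer's read frequency for a factor divided by the same hexamer's frequency in the tag-only sample. Barcoded, bead-captured GST fusions of human transcription factors made in yeast were pooled with that sample and incubated with 200 nmole of a random double-stranded 16-mer DNA library in Tris/NaCl/DTT/glycerol buffer at room temperature for 30 min. Washing, 0.1% formaldehyde crosslinking, proximity ligation, PCR and Illumina NextSeq500 sequencing followed.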

ELK1 = target: T2, ELK1 (Homo sapiens, UniProt P19419 1-428)
T2 sequence: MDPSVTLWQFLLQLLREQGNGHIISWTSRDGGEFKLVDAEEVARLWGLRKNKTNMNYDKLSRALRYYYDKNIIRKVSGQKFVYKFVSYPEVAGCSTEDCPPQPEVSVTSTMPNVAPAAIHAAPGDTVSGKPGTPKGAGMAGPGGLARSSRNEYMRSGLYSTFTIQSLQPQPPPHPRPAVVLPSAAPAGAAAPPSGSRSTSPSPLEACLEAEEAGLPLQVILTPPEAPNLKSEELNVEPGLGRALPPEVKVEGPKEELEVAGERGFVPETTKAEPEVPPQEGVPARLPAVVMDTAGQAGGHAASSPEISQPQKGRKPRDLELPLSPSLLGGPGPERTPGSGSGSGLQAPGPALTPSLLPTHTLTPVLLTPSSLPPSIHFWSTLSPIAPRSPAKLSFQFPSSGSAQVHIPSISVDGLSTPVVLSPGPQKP
In short: as §1

GABPA = target: T3, GABPA (Homo sapiens, UniProt Q06546 1-454)
T3 sequence: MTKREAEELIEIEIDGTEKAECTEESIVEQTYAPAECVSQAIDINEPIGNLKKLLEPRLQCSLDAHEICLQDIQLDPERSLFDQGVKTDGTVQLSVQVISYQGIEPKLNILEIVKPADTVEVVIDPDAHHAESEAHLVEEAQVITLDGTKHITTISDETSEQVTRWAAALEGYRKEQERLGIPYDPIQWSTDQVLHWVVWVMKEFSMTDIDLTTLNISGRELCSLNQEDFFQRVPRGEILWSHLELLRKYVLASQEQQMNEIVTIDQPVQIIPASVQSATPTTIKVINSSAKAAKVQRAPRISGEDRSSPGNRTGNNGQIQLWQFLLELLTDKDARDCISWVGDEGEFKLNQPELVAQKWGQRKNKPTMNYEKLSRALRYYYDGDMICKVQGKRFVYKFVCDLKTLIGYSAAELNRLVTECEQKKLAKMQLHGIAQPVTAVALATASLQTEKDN
In short: as §1

ERG = target: T4, ERG (Homo sapiens, UniProt P11308 1-479)
T4 sequence: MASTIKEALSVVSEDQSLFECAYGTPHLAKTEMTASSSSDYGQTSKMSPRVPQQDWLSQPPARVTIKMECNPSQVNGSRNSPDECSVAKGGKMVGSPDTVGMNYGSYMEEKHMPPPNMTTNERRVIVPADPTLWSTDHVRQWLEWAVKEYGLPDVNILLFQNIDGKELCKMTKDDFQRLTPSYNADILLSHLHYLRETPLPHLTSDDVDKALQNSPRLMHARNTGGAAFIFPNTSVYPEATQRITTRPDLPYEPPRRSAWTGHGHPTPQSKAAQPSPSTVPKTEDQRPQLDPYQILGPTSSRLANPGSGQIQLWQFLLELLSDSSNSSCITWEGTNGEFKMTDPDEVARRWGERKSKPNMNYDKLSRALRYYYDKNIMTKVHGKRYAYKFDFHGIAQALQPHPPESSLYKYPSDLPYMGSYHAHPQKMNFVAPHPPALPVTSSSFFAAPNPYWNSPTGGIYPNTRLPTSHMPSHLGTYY
In short: as §1

ELF1 = ELF1 (Homo sapiens, UniProt P32519 1-619)
Sequence of ELF1 (P32519 whole entry): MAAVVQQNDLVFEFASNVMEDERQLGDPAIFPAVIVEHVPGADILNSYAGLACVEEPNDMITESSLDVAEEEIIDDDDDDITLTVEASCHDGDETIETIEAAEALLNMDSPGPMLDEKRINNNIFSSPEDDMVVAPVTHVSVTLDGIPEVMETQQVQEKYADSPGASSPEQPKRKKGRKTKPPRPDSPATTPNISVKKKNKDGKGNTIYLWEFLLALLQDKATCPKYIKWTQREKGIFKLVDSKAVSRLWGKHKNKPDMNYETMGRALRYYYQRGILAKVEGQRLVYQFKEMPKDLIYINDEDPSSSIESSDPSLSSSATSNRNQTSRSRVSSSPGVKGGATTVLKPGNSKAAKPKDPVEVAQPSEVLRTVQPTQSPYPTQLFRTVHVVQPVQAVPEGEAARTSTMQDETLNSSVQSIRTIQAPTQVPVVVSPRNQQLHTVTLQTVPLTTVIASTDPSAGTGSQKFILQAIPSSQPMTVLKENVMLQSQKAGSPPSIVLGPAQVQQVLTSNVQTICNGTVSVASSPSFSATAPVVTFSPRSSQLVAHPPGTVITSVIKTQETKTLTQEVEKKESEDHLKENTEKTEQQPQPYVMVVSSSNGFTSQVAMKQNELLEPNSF
In short: as §1

EHF = target: T5, EHF (Homo sapiens, UniProt Q9NZC4 1-300)
T5 sequence: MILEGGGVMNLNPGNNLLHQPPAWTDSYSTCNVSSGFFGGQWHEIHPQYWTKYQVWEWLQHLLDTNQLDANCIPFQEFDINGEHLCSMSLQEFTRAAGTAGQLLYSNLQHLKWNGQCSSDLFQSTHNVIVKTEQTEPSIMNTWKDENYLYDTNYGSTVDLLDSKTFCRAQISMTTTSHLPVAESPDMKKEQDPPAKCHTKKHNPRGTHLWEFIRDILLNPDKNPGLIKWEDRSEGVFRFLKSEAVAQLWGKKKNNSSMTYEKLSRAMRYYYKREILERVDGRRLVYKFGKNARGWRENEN
In short: as §1

SPI1 = SPI1 (Homo sapiens, UniProt P17947 1-270)
In short: as §1

SPIB = SPIB (Homo sapiens, UniProt Q01892 1-262)
Sequence of SPIB (Q01892 whole entry): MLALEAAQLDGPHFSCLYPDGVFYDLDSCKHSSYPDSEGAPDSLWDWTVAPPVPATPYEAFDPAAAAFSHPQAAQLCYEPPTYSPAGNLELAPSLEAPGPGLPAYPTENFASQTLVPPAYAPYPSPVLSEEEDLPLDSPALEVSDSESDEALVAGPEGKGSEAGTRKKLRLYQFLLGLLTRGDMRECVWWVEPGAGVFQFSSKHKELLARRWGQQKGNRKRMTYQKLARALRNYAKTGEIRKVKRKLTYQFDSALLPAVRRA
In short: as §1

ELK3 = target: T6, ELK3 (Homo sapiens, UniProt P41970 1-407)
T6 sequence: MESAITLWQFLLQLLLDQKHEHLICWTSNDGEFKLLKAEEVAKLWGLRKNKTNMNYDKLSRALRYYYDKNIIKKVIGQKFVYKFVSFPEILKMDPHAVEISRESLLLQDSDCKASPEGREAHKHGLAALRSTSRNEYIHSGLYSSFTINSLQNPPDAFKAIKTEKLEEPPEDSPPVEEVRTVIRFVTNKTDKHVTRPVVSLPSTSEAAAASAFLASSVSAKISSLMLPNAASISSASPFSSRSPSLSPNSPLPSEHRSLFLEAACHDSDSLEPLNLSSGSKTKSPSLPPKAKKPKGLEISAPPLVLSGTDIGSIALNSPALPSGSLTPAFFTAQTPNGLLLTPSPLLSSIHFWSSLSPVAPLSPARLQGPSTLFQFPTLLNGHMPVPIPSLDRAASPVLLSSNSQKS
In short: as §1

Sequence	binding signal (FLI1)	binding signal (ELK1)	binding signal (GABPA)	binding signal (ERG)	binding signal (ELF1)	binding signal (EHF)	binding signal (SPI1)	binding signal (SPIB)	binding signal (ELK3)
TCCGCT	2.39 fold enrichment (6-mer frequency, TF over GST control)	2.38 fold enrichment (6-mer frequency, TF over GST control)	2.06 fold enrichment (6-mer frequency, TF over GST control)	2.31 fold enrichment (6-mer frequency, TF over GST control)	2.11 fold enrichment (6-mer frequency, TF over GST control)	2.33 fold enrichment (6-mer frequency, TF over GST control)	3.26 fold enrichment (6-mer frequency, TF over GST control)	2.37 fold enrichment (6-mer frequency, TF over GST control)	2.43 fold enrichment (6-mer frequency, TF over GST control)
TCATCC	1.4 fold enrichment (6-mer frequency, TF over GST control)	1.38 fold enrichment (6-mer frequency, TF over GST control)	1.39 fold enrichment (6-mer frequency, TF over GST control)	1.36 fold enrichment (6-mer frequency, TF over GST control)	1.41 fold enrichment (6-mer frequency, TF over GST control)	1.38 fold enrichment (6-mer frequency, TF over GST control)	1.34 fold enrichment (6-mer frequency, TF over GST control)	1.34 fold enrichment (6-mer frequency, TF over GST control)	1.43 fold enrichment (6-mer frequency, TF over GST control)
TACGAA	1.15 fold enrichment (6-mer frequency, TF over GST control)	1.23 fold enrichment (6-mer frequency, TF over GST control)	1.3 fold enrichment (6-mer frequency, TF over GST control)	1.23 fold enrichment (6-mer frequency, TF over GST control)	1.28 fold enrichment (6-mer frequency, TF over GST control)	1.22 fold enrichment (6-mer frequency, TF over GST control)	1.15 fold enrichment (6-mer frequency, TF over GST control)	1.19 fold enrichment (6-mer frequency, TF over GST control)	1.25 fold enrichment (6-mer frequency, TF over GST control)
CTCCTC	1.36 fold enrichment (6-mer frequency, TF over GST control)	1.38 fold enrichment (6-mer frequency, TF over GST control)	1.39 fold enrichment (6-mer frequency, TF over GST control)	1.26 fold enrichment (6-mer frequency, TF over GST control)	1.32 fold enrichment (6-mer frequency, TF over GST control)	1.54 fold enrichment (6-mer frequency, TF over GST control)	1.39 fold enrichment (6-mer frequency, TF over GST control)	1.4 fold enrichment (6-mer frequency, TF over GST control)	1.31 fold enrichment (6-mer frequency, TF over GST control)
TTCAGC	1.27 fold enrichment (6-mer frequency, TF over GST control)	1.2 fold enrichment (6-mer frequency, TF over GST control)	1.26 fold enrichment (6-mer frequency, TF over GST control)	1.24 fold enrichment (6-mer frequency, TF over GST control)	1.23 fold enrichment (6-mer frequency, TF over GST control)	1.25 fold enrichment (6-mer frequency, TF over GST control)	1.18 fold enrichment (6-mer frequency, TF over GST control)	1.18 fold enrichment (6-mer frequency, TF over GST control)	1.27 fold enrichment (6-mer frequency, TF over GST control)
ATGAAT	1.16 fold enrichment (6-mer frequency, TF over GST control)	1.16 fold enrichment (6-mer frequency, TF over GST control)	1.2 fold enrichment (6-mer frequency, TF over GST control)	1.11 fold enrichment (6-mer frequency, TF over GST control)	1.07 fold enrichment (6-mer frequency, TF over GST control)	1.14 fold enrichment (6-mer frequency, TF over GST control)	1.15 fold enrichment (6-mer frequency, TF over GST control)	1.23 fold enrichment (6-mer frequency, TF over GST control)	1.12 fold enrichment (6-mer frequency, TF over GST control)
TTATCC	1.47 fold enrichment (6-mer frequency, TF over GST control)	1.39 fold enrichment (6-mer frequency, TF over GST control)	1.37 fold enrichment (6-mer frequency, TF over GST control)	1.43 fold enrichment (6-mer frequency, TF over GST control)	1.31 fold enrichment (6-mer frequency, TF over GST control)	1.52 fold enrichment (6-mer frequency, TF over GST control)	1.41 fold enrichment (6-mer frequency, TF over GST control)	1.54 fold enrichment (6-mer frequency, TF over GST control)	1.5 fold enrichment (6-mer frequency, TF over GST control)
CCCATT	1.36 fold enrichment (6-mer frequency, TF over GST control)	1.25 fold enrichment (6-mer frequency, TF over GST control)	1.46 fold enrichment (6-mer frequency, TF over GST control)	1.41 fold enrichment (6-mer frequency, TF over GST control)	1.39 fold enrichment (6-mer frequency, TF over GST control)	1.24 fold enrichment (6-mer frequency, TF over GST control)	1.47 fold enrichment (6-mer frequency, TF over GST control)	1.27 fold enrichment (6-mer frequency, TF over GST control)	1.41 fold enrichment (6-mer frequency, TF over GST control)
TCATCT	1.23 fold enrichment (6-mer frequency, TF over GST control)	1.28 fold enrichment (6-mer frequency, TF over GST control)	1.27 fold enrichment (6-mer frequency, TF over GST control)	1.15 fold enrichment (6-mer frequency, TF over GST control)	1.3 fold enrichment (6-mer frequency, TF over GST control)	1.13 fold enrichment (6-mer frequency, TF over GST control)	1.18 fold enrichment (6-mer frequency, TF over GST control)	1.28 fold enrichment (6-mer frequency, TF over GST control)	1.16 fold enrichment (6-mer frequency, TF over GST control)

From publication PMC7862700, “An all-to-all approach to the identification of sequence-specific readers for epigenetic DNA modifications on cytosine”
